Assay outcomes from PubChem.
Rows were chosen to be rich in hits. Some 0.96% of all compounds tested hit in one or more screens of this group.
TRPML1 ag: qHTS for Agonists of the Human Mucolipin Transient Receptor Potential 1 (TRPML1) | AID 624414, 2012 | TRPML1-expressing cells, Ca2+ dye fluorescence, FDSS | 410,000 compounds, 0.12% hits | Mucolipin-1 (Homo sapiens), Q9GZU1 | activation, % (test concentration not listed); in the data active = activation above about 50%; inconclusive = mostly about 30% to 49%; also: 0% is about no effect
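Calcium fluorescence on an FDSS kinetic reader gave the read-out. Tet-induced TRPML1-DL cells were plated overnight, dye-loaded (Ca8 with quencher, 45-90 min, room temperature, dark), then read 110 s after compound addition, and again 110 s after 4uM final 54-4 (EC80).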
TRPV1 PAM: HTS Assay for Compounds that Act as Potentiators of the Vanilloid Receptor 1; potentiation, % at 8.33 µM; 320,000 compounds, 0.02% hits; Transient receptor potential cation channel subfamily V member 1 (Homo sapiens), Q8NER1; TRPV1-expressing cells, Fluo-8 calcium influx, capsaicin EC20 potentiation; in the data active = potentiation above about 80%; inconclusive = between about 30% and that limit; also: 0% is about no effect
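TRPV1-expressing cells were cultured overnight at 35.5C and loaded with Fluo-8 calcium dye for 40 to 90 min at room temperature. After a 10 s baseline, compound was added and calcium influx was read kinetically for 3 min (ex 480/em 520 nm).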
TRPV1 agonist: HTS Assay for Compounds that Act as Agonists of the Vanilloid Receptor 1. Transient receptor potential cation channel subfamily V member 1 (Homo sapiens), Q8NER1. activation, % at 8.33 µM. 320,000 compounds, 0.19% hits. TRPV1-expressing cells, Fluo-8 calcium influx, agonist mode. AID 540275, 2011; in the data active = activation above about 80%; inconclusive = between about 30% and that limit; also: 0% is about no effect
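Cells expressing TRPV1 were dye-loaded with Fluo-8 and read kinetically: 10 s baseline, 3 min after compound (agonist portion), then 2 min after EC20 capsaicin (allosteric enhancer portion). Calcium-bound dye fluorescence at 480/520 nm.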
TRHR enhancer-1: qHTS for Small Molecule Agonists and Allosteric Enhancers of Human TRH Receptor: Primary Screen for Enhancers; 360,000 compounds, 0.66% hits; TRHR cells, fluo-8 calcium fluorescence, EC20 TRH enhancement; Thyrotropin-releasing hormone receptor (Homo sapiens), P34981; enhancement, % at 2 µM; AID 493056, 2011; in the data active = enhancement above about 30%; also: 0% is about no effect
Target sequence (P34981 whole entry, looked up): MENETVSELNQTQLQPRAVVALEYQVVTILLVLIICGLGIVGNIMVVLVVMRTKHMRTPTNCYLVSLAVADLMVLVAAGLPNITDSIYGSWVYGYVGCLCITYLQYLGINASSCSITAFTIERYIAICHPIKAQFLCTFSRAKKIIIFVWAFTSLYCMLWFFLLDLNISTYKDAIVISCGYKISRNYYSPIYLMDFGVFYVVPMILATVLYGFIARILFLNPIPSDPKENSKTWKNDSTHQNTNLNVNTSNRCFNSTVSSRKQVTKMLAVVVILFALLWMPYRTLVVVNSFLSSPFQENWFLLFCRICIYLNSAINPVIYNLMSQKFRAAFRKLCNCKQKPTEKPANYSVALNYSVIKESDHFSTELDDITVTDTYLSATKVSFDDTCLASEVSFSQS
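Enhancer read-out: after compound pinning and an initial kinetic agonist-mode read, an EC20 of TRH (10 nM final) was injected and fluo-8 calcium signal (Ex 480/Em 530) followed at 1 s/cycle for 100 cycles in TRHR-expressing cells.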
TRPML1 blocker: qHTS for Inhibitors of the Human Mucolipin Transient Receptor Potential 1 (TRPML1); AID 624415, 2012; Mucolipin-1 (Homo sapiens), Q9GZU1; activity change, negative = inhibition, % (concentration not given with the values); 390,000 compounds, 0.02% hits; TRPML1-inducible cells, Ca2+ dye fluorescence, FDSS; active compounds read low; inhibition of EC80 agonist-evoked calcium signal; in the data active = activity change below about -50%; inconclusive = between about -30% and that limit;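 also: stimulus is agonist 54-4 at its EC80 concentration; % is scaled to controls: 0 for no effect and ±100 for the full control effect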
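Calcium fluorescence in TRPML1-DL cells induced overnight with Tet: a 110 s read after compound pin addition, then a 110 s antagonist read after challenge with 54-4 at 4 uM final (EC80).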
TRHR agonist-1: qHTS for Small Molecule Agonists and Allosteric Enhancers of Human TRH Receptor: Primary Screen for Agonists. Thyrotropin-releasing hormone receptor (Homo sapiens), P34981. TRHR cells, calcium flux fluo-8, FDSS agonist mode. activation, % at 2 µM. 360,000 compounds, 0.18% hits; in the data active = activation above about 30%; also: 0% is about no effect
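Agonist-mode FDSS calcium read (Ex 480/Em 530, 1 s cycles) in 1536-well TRHR cells with fluo-8 dye, after 10-cycle baseline and 23 nL compound addition; TRH at EC20 (10 nM final) added afterwards for the enhancer phase.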
TRHR enhancer-2: qHTS for Small Molecule Agonists and Allosteric Enhancers of Human TRH Receptor: Confirmation Screen for Enhancers. 970 tested, under 10 active. shares compounds with TRHR enhancer-1. AID 493076, 2011. activity change, negative = inhibition, % at 46.1 µM. TRH receptor cell assay, enhancer confirmation qHTS;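 also: compound effect scored on response to added TRH at EC20 of 10 nM; 0% is about no effect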
TRHR agonist-2: qHTS for Small Molecule Agonists and Allosteric Enhancers of Human TRH Receptor: Confirmation Screen for Agonists | AID 493078, 2011 | TRHR-expressing cells, agonist activation read-out | shares compounds with TRHR enhancer-1 | Potency, µM (doses to about 46.1 µM), without a hit: top-dose activation, actives largely listed as activators | 970 compounds, 8% hits; also: potency is read from the fitted curve at half-maximal effect; 0% is about no effect; nearly all actives have a fitted effect of over 75% in size
* marks the source's active call; other numbers are inactive results. Unless noted, calls follow the shape of the dose curve; as a rule, active = well fitted curve in the direction sought with a large enough effect; inconclusive = small, poorly fitted or top-dose-only effect, or another doubt; inactive = no such curve, though single readings can be large; an effect the other way counts as inactive or inconclusive.

`CCCCCN1C=CC=C/C1=C\C=C(C#N)C#N` gave TRPML1 ag 14.1, TRPV1 PAM -11.2, TRPV1 agonist 26.9, TRHR enhancer-1 -1.7, TRPML1 blocker -0.8, TRHR agonist-1 30.6*, TRHR enhancer-2 -4.3 and TRHR agonist-2 20.6µM*.
Screening COc1cc(/C=C2\S/C(=N/S(=O)(=O)c3ccc(C)cc3)NC2=O)c([N+](=O)[O-])cc1OC returned TRPML1 ag -0.2, TRPV1 PAM 1.8, TRPV1 agonist -0.9, TRHR enhancer-1 1.7, TRPML1 blocker -0.4 and TRHR agonist-1 0.0.
`Nc1c(C(=O)C2CC2)sc2nc(-c3ccccc3)cc(C(F)(F)F)c12` gave TRPML1 ag inconclusive, TRPV1 PAM -4.8, TRPV1 agonist 20.7, TRHR enhancer-1 10.4, TRPML1 blocker -8.8, TRHR agonist-1 42.6*, TRHR enhancer-2 9.4 and TRHR agonist-2 8.2µM*.
CN(C)c1ccc(C=Nc2cncc3ccccc23)cc1 was read as TRPML1 ag -0.5.
CC1CCN(CC(=O)Nc2cccc([N+](=O)[O-])c2)CC1 was read as TRPML1 ag -0.1, TRPV1 PAM -9.8, TRPV1 agonist 1.2, TRHR enhancer-1 5.3, TRPML1 blocker 3.9 and TRHR agonist-1 -0.1.
For CCc1nnc(NC(=O)C2CCN(c3ncnc4sc(C)c(C)c34)CC2)s1 the results were TRPML1 ag 1.6, TRPV1 PAM 14.1, TRPV1 agonist -2.9, TRHR enhancer-1 42.0*, TRPML1 blocker 0.1, TRHR agonist-1 -0.5, TRHR enhancer-2 2.8 and TRHR agonist-2 5.2%.
CN1CCN(C2CCCCC2NS(=O)(=O)c2ccc(Cl)cc2)CC1 (stereo not given) was read as TRPML1 ag 0.3, TRPV1 PAM 11.7, TRPV1 agonist -5.0, TRHR enhancer-1 6.8, TRPML1 blocker 12.6 and TRHR agonist-1 -0.2.
`COc1cc2nc(N3CCN(C)CC3)nc(NC(C)C)c2cc1OC` gave TRPML1 ag 1.4.
`CC(=O)N/N=C/c1c(C)[nH]n(-c2ccccc2)c1=O` gave TRPML1 ag -0.6, TRPV1 PAM 6.2, TRPV1 agonist inconclusive, TRHR enhancer-1 44.2*, TRPML1 blocker 28.3, TRHR agonist-1 -0.8, TRHR enhancer-2 -4.3 and TRHR agonist-2 5.0%.
`CC(C)(C)NC(=O)CSc1nc2cccnc2n1C1CCCCC1` gave TRPML1 ag 2.0, TRPV1 PAM -26.6, TRPV1 agonist inconclusive, TRHR enhancer-1 51.0*, TRPML1 blocker 25.5, TRHR agonist-1 -0.5, TRHR enhancer-2 -14.0 and TRHR agonist-2 -0.7%.
Cn1cccc1/C=C1\CCC/C(=C\c2cccn2C)C1=O was read as TRPML1 ag inconclusive, TRPV1 PAM -9.8, TRPV1 agonist inconclusive, TRHR enhancer-1 2.7, TRPML1 blocker -10.5, TRHR agonist-1 53.1*, TRHR enhancer-2 0.6 and TRHR agonist-2 18.4µM*.
For CC(C)Oc1ccc(C(CC(=O)O)NC(=O)C2CCCCC2)cc1 (stereo not given) the results were TRPML1 ag -1.0, TRPV1 PAM 1.0, TRPV1 agonist -0.1, TRHR enhancer-1 -2.8, TRPML1 blocker -5.1 and TRHR agonist-1 -0.3.
